# Measured values reported in PubChem BioAssay (NCATS).
# “And” between values parts separate entries of the source, which are not always exact repeats. Equal values may be shown once. Results filed as inconclusive are left out. A call without a number means that no potency is given here. The source made the active and inactive calls. Unless noted, the call rests on the fitted dose curve; in most records, active means well fitted curve in the direction sought with a large enough effect; inconclusive means small, poorly fitted or top-dose-only effect, or another doubt; inactive means no such curve, though single readings can be large; an effect the other way counts as inactive or inconclusive.
# How the values were obtained:
# [1] = S16 Schwann cell viability assay (CellTiter-Glo assay) (AID 624031);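 further: cellular ATP luminescence as a viability measure; nearly all actives have a fitted effect of over 70% in size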
# Method in brief: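 Luminescent ATP read-out (CellTiter-Glo) after 24 h compound exposure of native S16 rat Schwann cells at 37 °C. Signals were normalized between cell-free wells and DMSO-treated cells, set as 0% activity.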
# [2] = S16 Schwann cell PMP22 intronic element beta-lactamase assay (AID 624044; calls by dose curve; further: nearly all actives have a fitted effect of over 15% in size)
# Method in brief: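 Beta-lactamase reporter under a PMP22 intronic regulatory element in stable S16 rat Schwann cells; 24 h compound exposure. 460 nm blue signal normalized between DMSO (0%) and potassium clavulanate, with 535 nm FRET tracking viability; curves classed by r2 and response.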
# [3] = biological target: Glutaminase kidney isoform, mitochondrial (Homo sapiens) (UniProt O94925); test: qHTS for Inhibitors of Glutaminase (GLS): LOPAC Validation (AID 624146);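 further: glutamate product detected by oxidase and peroxidase coupled Amplex red fluorescence gain; nearly all actives have a fitted effect of over 60% in size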
# Method in brief: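 Enzyme dispensed in phosphate buffer (45 mM, pH 8.2, 0.02% Tween-20), compounds pinned in, then 1 mM L-glutamine solution and the glutamate oxidase–HRP–Amplex Red mix added; fluorescence read immediately and again after 30 min at room temperature.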
# [4] = qHTS of Trypanosoma Brucei Inhibitors: LOPAC Validation (AID 624147)
# Method in brief: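 Enzyme and substrate buffer are dispensed first and compound is pin-transferred. ADP at 130 uM final then starts the reaction, which runs 45 min at room temperature. Detection reagent is added for 10 min before luminescence is imaged.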
# [5] = biological target: Glucagon-like peptide 1 receptor (Homo sapiens) (UniProt P43220); test: qHTS of GLP-1 Receptor Agonists: LOPAC Validation (AID 624148);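 further: higher luminescence signal means agonism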
# Method in brief: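 HEK293 cells stably co-expressing GLP-1R and a cAMP-responsive luciferase reporter, plated 12 hours before compound, then incubated 4-6 hr at 37 deg C. Luminescence read 12 min after detection reagent.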
# [6] = qHTS of Nrf2 Activators: LOPAC Validation (AID 624149)
# Method in brief: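 Following overnight seeding in 5% FBS OPTI-MEM, AREc32_Fluc cells receive compounds for a 24 hr incubation at 37 deg C with 5% CO2. Steady-Glo is added, and after 30 min at RT luminescence is recorded.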
# [7] = HTS Assay for Allosteric Antagonists of the Human D2 Dopamine Receptor: Hit Validation in HTRF (AID 624455);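 further: stable D1 dopamine receptor cell line scored for blocking the D1 response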
# Method in brief: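 Validation of hits used D1 receptor stably expressed in cells with HTRF detection of response inhibition; origin screen measured calcium flux following EC80 dopamine in a force-coupled, inducible Hek293 Trex D2 cell line.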
# [8] = qHTS assay for small molecule agonists of the antioxidant response element (ARE) signaling pathway (AID 651741; active means well fitted activation curve with a large enough effect in the signal ratio; the % refers to the signal ratio; further: potency means the concentration at half of the fitted maximal effect)
# Method in brief: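 HepG2 ARE-bla reporter cells, 2,000/well; 5 h settle at 37 C/5% CO2; compound pin transfer (23 nL, DMSO); 16 h at 37 C; LiveBLAzer B/G FRET substrate, 2 h RT; fluorescence intensity read.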
# [9] = qHTS assay for small molecule disruptors of the mitochondrial membrane potential - 1 hr assay (AID 651754; calls by dose curve; further: potency means the concentration at half of the fitted maximal effect; nearly all actives have a fitted effect of over 35% in size)
# Method in brief: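 In this qHTS format, a 1 hr compound treatment of HepG2 cells precedes Mito-MPS staining, and membrane potential is judged from aggregate (red) against monomer (green) fluorescence intensity.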
# [10] = qHTS assay for small molecule disruptors of the mitochondrial membrane potential - 5 hr assay (AID 651755; calls by dose curve; further: potency means the concentration at half of the fitted maximal effect; nearly all actives have a fitted effect of over 40% in size)
# Method in brief: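 Read-out: ratiometric Mito-MPS fluorescence, green monomer (ex 490/em 535) vs red mitochondrial aggregate (ex 540/em 590). HepG2 cells treated 5 hr at 37C before 30 min dye loading.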
# [11] = Cytotoxicity counterscreen for NFkB agonists and antagonists (AID 624476); further: potency means the concentration at half of the fitted maximal effect
# [12] = qHTS Assay for Identification of Small Molecule Agonists for NFkB Signaling Pathway. (AID 624478);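 further: compounds tested together with TNF alpha at its EC50 of 10 pM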
# Method in brief: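 Assay medium contained 0.5% FBS and 10 mM HEPES pH 7.3. Compounds were added together with TNF alpha (10 pM final), incubated 5 h at 37 C, and the beta-lactamase signal was measured fluorometrically.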
# [13] = qHTS Assay for Identification of Small Molecule Antagonists for NFkB Signaling Pathway. (AID 624479; calls by dose curve;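 further: pathway stimulated with TNF alpha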; further: potency means the concentration at half of the fitted maximal effect)
# [14] = Cell Proliferation Assay against the TMD8 Cell Line (AID 651645); details: TMD8 DLBCL cell line proliferation/viability; at 46.1 µM (top of the series) unless noted;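 further: cells exposed to compound for 48 h before reading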
# Method in brief: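 TMD8 ABC DLBCL cells, 500 per well in phenol red-free RPMI with 5% FBS, were treated with compound by pin transfer and incubated 48 hours at 37C, 5% CO2. Viability was read by CellTiter-Glo luminescence, normalised to DMSO (100%) and 9.2 uM bortezomib (0%).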
# [15] = Cell Proliferation Assay against the TMD8 Cell Line (Caspase readout at 16 hrs) (AID 651712); further: potency means the concentration at half of the fitted maximal effect
# Method in brief: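 Caspase-Glo luminescence after 16 h compound exposure of TMD8 cells, 37 °C, 5% CO2. Medium: RPMI without phenol red, 5% FBS. Normalisation: DMSO = 0%, bortezomib 9.2 uM final = 100%.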
# [16] = qHTS assay for small molecule activators of the nuclear factor-kappa B (NF-kB) signaling pathway (AID 651749; active means well fitted activation curve with a large enough effect in the signal ratio; the % refers to the signal ratio); details: NF-kB-bla ME-180 cells, beta-lactamase FRET ratio, 16 h; stronger effect = higher value
# Method in brief: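 NF-kB-bla ME-180 cells, 2,000/well; 23 nL compound or DMSO pinned; 16 hr, 37C/5% CO2; beta-lactamase FRET read-out.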
# [17] = biological target: Tumor necrosis factor (Homo sapiens) (UniProt P01375); test: qHTS assay to identify small molecules that stimulate Tumor Necrosis Factor-alpha (TNF-alpha) secretion (AID 651757; active means well fitted curve in the direction sought with a large enough effect in the signal ratio; the % refers to the signal ratio)
# Method in brief: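 Using 3000 THP-1 cells per well, compounds and controls were applied for 17 hrs at 37 C. Detection followed with two labeled anti-TNF-alpha antibodies (cryptate donor, XL665 acceptor) for 3 hr at room temperature, measured by TR-FRET.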
# Glutaminase kidney isoform, mitochondrial (Homo sapiens), sequence (O94925 whole entry, looked up, canonical isoform): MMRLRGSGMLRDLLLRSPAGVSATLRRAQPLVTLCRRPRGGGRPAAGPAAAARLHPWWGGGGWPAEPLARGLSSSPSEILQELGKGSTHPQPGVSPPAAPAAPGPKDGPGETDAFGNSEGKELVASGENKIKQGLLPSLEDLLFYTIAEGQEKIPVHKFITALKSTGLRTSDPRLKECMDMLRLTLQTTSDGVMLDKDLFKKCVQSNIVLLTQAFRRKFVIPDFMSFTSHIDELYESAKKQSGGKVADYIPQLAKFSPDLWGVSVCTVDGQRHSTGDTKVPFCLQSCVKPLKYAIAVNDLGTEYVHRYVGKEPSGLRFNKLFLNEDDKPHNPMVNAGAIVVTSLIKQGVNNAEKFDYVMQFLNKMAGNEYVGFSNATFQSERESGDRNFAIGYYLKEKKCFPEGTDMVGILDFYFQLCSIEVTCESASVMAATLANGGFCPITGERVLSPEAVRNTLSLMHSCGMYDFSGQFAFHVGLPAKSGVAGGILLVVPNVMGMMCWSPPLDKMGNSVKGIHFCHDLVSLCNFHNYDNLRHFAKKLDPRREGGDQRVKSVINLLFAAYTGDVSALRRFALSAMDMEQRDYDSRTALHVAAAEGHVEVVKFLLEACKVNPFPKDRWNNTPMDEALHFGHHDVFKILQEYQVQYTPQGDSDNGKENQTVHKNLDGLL
# Glucagon-like peptide 1 receptor (Homo sapiens), sequence (P43220 whole entry, looked up): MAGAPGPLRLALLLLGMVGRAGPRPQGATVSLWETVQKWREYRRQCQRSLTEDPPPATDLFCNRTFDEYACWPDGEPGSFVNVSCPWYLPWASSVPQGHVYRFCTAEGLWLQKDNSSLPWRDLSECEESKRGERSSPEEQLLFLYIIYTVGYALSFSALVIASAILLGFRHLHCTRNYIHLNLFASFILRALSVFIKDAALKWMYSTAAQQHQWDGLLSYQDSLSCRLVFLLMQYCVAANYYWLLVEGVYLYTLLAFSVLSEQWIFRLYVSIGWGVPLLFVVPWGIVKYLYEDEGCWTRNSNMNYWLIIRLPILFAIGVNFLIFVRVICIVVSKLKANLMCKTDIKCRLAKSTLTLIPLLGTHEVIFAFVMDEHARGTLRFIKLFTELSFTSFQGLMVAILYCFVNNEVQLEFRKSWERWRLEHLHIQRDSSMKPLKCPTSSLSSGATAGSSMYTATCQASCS
# Tumor necrosis factor (Homo sapiens), sequence (P01375 whole entry, looked up): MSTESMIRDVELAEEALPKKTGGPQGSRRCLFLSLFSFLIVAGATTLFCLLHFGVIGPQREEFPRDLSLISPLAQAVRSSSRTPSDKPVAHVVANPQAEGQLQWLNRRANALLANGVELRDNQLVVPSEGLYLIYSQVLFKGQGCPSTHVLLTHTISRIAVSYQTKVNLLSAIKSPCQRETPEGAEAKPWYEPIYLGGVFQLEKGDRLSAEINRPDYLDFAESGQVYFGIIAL
structure (smiles),measurement,setting,value
Clc1ccc(COC(Cn2ccnc2)c2ccc(Cl)cc2Cl)cc1 (centres undefined),Potency,[1],inactive
same,Potency,[2],inactive
O=c1cc(-c2ccc(O)cc2)oc2cc(O)cc(O)c12,Potency,[3],inactive
same,outcome,[4],inactive
same,outcome,[5],inactive
same,outcome,[6],inactive
same,outcome,[7],inactive
same,Potency,[8],24.3 µM (active) and 33.5 µM (active)
same,Potency,[9],2.98 µM (active)
same,Potency,[10],5.96 µM (active)
O=c1cc(N2CCOCC2)oc2c(-c3cccc4c3sc3ccccc34)cccc12,Potency,[11],18.7 µM (active)
same,outcome,[12],inactive
same,Potency,[13],13.3 µM (active)
same,viability (% of control),[14],2.51%
C[N+](C)(C)CC(=O)O,Potency,[3],inactive
same,outcome,[5],inactive
same,outcome,[6],inactive
same,outcome,[7],inactive
CC(C)C(=O)Nc1ncc(-c2cc(C(F)F)nn2-c2c(Cl)cccc2Cl)s1,Potency,[11],inactive
same,outcome,[12],inactive
same,Potency,[13],18.8 µM (active)
same,viability (% of control),[14],9.91%
same,Potency,[15],16.6 µM (active)
CC1(C)CCC2=C(O1)c1ccccc1C(=O)C2=O,outcome,[4],inactive
same,outcome,[5],inactive
same,outcome,[6],inactive
same,outcome,[7],inactive
Clc1ccc(C(c2ccc(Cl)cc2)n2cc[n+](CC(OCc3ccc(Cl)cc3Cl)c3ccc(Cl)cc3Cl)c2)cc1 (centres undefined),Potency,[3],inactive
same,outcome,[4],inactive
same,outcome,[5],inactive
same,outcome,[6],inactive
same,outcome,[7],inactive
O=C(O)CCC1CCC(c2cc(F)ccc2F)(S(=O)(=O)c2ccc(Cl)cc2)CC1 (centres undefined),Potency,[11],inactive
same,outcome,[12],inactive
same,Potency,[13],inactive
same,viability (% of control),[14],98.2%
same,Potency,[15],inactive
CC(=O)O[C@]1(C(C)=O)CC[C@H]2[C@@H]3C=C(Cl)C4=CC(=O)[C@@H]5C[C@@H]5[C@]4(C)[C@H]3CC[C@@]21C,Potency,[1],inactive
same,Potency,[3],inactive
same,outcome,[4],inactive
same,outcome,[5],inactive
same,outcome,[6],inactive
same,outcome,[7],inactive
same,Potency,[8],54.5 µM (active) and 42.2 µM (active)
same,activation,[16],-2.59% (inactive) and -0.559% (inactive)
same,outcome,[17],inactive
O=C(O)c1c(Cl)c(Cl)c(Cl)c(Cl)c1-c1c2cc(I)c(=O)c(I)c-2oc2c(I)c(O)c(I)cc12,Potency,[1],inactive
same,Potency,[2],inactive
O=C(Nc1cc(Cl)cc2c1[nH]c1cnccc12)c1cccnc1,Potency,[11],inactive
same,outcome,[12],inactive
same,Potency,[13],18.8 µM (active)
same,viability (% of control),[14],1.73%
COc1ccc(C2CC(c3ccccc3)=NN2c2ccc(S(N)(=O)=O)cc2)cc1 (centres undefined),outcome,[12],inactive
same,Potency,[13],inactive
same,viability (% of control),[14],13.6%
O=c1cc(CN2CCOCC2)occ1OCCCCCSc1ccnc2cc(C(F)(F)F)ccc12,outcome,[12],inactive
same,viability (% of control),[14],6.87%
CC(C)(C)C(=O)Oc1ccc2c(c1)nc(NC(=O)c1cccc([N+](=O)[O-])c1)n2CCCO,Potency,[11],inactive
same,outcome,[12],inactive
same,Potency,[13],4.73 µM (active)
same,viability (% of control),[14],0.179%
same,Potency,[15],inactive
COc1ncc(-c2ccc3nccc(-c4ccnnc4)c3c2)cc1NS(=O)(=O)c1ccc(F)cc1F,Potency,[11],1.05 µM (active)
same,outcome,[12],inactive
same,Potency,[13],11.9 µM (active)
same,viability (% of control),[14],1.53%
same,Potency,[15],inactive
CS(=O)c1ccc(-c2nc(-c3ccc(F)cc3)c(-c3ccncc3)[nH]2)cc1 (centres undefined),Potency,[11],inactive
same,outcome,[12],inactive
same,Potency,[13],inactive
same,Potency,[15],inactive
Cc1ccc(F)c(NC(=O)Nc2ccc(-c3cccc4[nH]nc(N)c34)cc2)c1,outcome,[12],inactive
same,Potency,[13],1.49 µM (active)
same,viability (% of control),[14],4.9%
same,Potency,[15],inactive
OC[C@H]1O[C@@H](n2cnc3c2NC=NC[C@@H]3O)C[C@H]1O,Potency,[11],inactive
same,outcome,[12],inactive
same,Potency,[13],inactive
same,viability (% of control),[14],95.3%
same,Potency,[15],inactive
NC(CO)(CO)CCc1ccc(Sc2cccc(OCc3ccccc3)c2)cc1Cl,viability (% of control),[14],0.474%
same,Potency,[15],inactive
CN1CCN(CCOc2cc(OC3CCOCC3)c3c(Nc4c(Cl)ccc5c4OCO5)ncnc3c2)CC1,outcome,[12],inactive
same,viability (% of control),[14],17.4%
